Inconclusive results are not listed. Where a call stands in place of a potency, no number is given. Some compounds were tested as several samples or in several runs, with calls that do not always agree. The source made the active and inactive calls. Unless noted, calls follow the shape of the dose curve; as a rule, active = well fitted curve in the direction sought with a large enough effect in the repeat runs; inconclusive = weak or mixed curves; inactive = no such curve, though single readings can be large; an effect the other way counts as inactive or inconclusive.
Key:
[1] = qHTS assay to identify small molecule antagonists of the thyroid receptor (TR) signaling pathway - cell viability counter screen (AID 743064); also: nearly all actives have a fitted effect of over 50% in size
In short: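 In-well cytotoxicity read by CellTiter-Fluor (30 min, 37 C) following 23.5 h exposure of GH3 cells bearing a TRE-luciferase sensor. Compounds were added alongside 1 nM (final) T3 to drive TR transactivation.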

[2] = qHTS assay to identify small molecule antagonists of the thyroid receptor (TR) signaling pathway (AID 743065); also: nearly all actives have a fitted effect of over 55% in size; also: potency is read from the fitted curve at half-maximal effect
In short: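 GH3.TRE-Luc rat pituitary cells (two TREs driving luciferase) were dosed with compound, then stimulated with 1 nM T3 (final) for 23.5 h at 37 C. ONE-Glo luminescence was the read-out, with CellTiter-Fluor fluorescence as the cytotoxicity counter-screen.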

[3] = test system: thyroid hormone receptor (rat, GH3 cells); assay: qHTS assay to identify small molecule agonists of the thyroid receptor (TR) signaling pathway (AID 743066; calls by dose curve)
[4] = biological target: Estrogen receptor (Homo sapiens) (UniProt P03372); assay: qHTS assay to identify small molecule antagonists of the estrogen receptor alpha (ER-alpha) signaling pathway (AID 743069; active = well fitted curve in the direction sought with a large enough effect in the signal ratio in the repeat runs, not every such curve was filed as active; the % refers to the signal ratio)
In short: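 In this cell-based reporter format, GripTite HEK293 cells harbouring ER-alpha-UAS-bla were grown overnight with 2% charcoal-stripped FBS, dosed with DMSO-dissolved compounds, then challenged with 17beta-estradiol. After 18 hr at 37C, beta-lactamase activity was detected by FRET fluorescence.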

[5] = qHTS assay to identify small molecule antagonists of the estrogen receptor alpha (ER-alpha) signaling pathway - cell viability counter screen (AID 743074; calls by dose curve; also: nearly all actives have a fitted effect of over 45% in size)
[6] = biological target: Estrogen receptor (Homo sapiens) (UniProt P03372); assay: qHTS assay to identify small molecule agonists of the estrogen receptor alpha (ER-alpha) signaling pathway (AID 743075; calls by dose curve)
[7] = biological target: Estrogen receptor (Homo sapiens) (UniProt P03372); assay: qHTS assay to identify small molecule agonists of the estrogen receptor alpha (ER-alpha) signaling pathway using the BG1 cell line (AID 743079); conditions: BG1Luc4E2 cells, ERE-luciferase agonist, 22 h; activation: at 70.3 µM (top of the series) unless noted; also: nearly all actives have a fitted effect of over 20% in size; also: potency is read from the fitted curve at half-maximal effect
[8] = qHTS assay to identify small molecule antagonists of the estrogen receptor alpha (ER-alpha) signaling pathway using the BG1 cell line (AID 743080; calls by dose curve;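 also: BG1 cells stimulated with 17beta-estradiol alongside compound; nearly all actives have a fitted effect of over 25% in size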)
In short: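 Seeding, 24 h rest, compound transfer from DMSO, 17beta-estradiol addition, 21.5 h incubation, CellTiter-Fluor (30 min, 37 C), then ONE-Glo (30 min, room temperature): this sequence was run on BG1-Luc-4E2 reporter cells.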

[9] = qHTS assay to identify small molecule antagonists of the estrogen receptor alpha (ER-alpha) signaling pathway using the BG1 cell line - cell viability counter screen (AID 743081);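 also: compound given together with 17beta-estradiol as the ER stimulus; nearly all actives have a fitted effect of over 45% in size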
Aromatase (Homo sapiens) = Aromatase (Homo sapiens) (UniProt P11511); assay: qHTS assay to identify aromatase inhibitors (AID 743083); also: nearly all actives have a fitted effect of over 55% in size
Aromatase (Homo sapiens), sequence (P11511 whole entry, looked up): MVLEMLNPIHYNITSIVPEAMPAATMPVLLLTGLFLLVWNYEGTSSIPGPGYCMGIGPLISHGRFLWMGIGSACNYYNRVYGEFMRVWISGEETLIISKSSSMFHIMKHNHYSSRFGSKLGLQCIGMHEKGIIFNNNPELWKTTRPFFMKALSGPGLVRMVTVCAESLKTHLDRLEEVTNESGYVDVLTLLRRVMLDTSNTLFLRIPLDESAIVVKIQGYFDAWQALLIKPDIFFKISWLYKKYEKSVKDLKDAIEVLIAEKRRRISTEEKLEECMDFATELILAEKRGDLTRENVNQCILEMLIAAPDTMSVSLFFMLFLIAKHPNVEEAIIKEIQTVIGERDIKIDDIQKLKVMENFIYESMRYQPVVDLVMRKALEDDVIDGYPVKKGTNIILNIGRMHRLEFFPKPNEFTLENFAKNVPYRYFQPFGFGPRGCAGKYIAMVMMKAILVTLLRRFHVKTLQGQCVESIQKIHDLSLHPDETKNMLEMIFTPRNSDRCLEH

Estrogen receptor (Homo sapiens), sequence (P03372 whole entry, looked up): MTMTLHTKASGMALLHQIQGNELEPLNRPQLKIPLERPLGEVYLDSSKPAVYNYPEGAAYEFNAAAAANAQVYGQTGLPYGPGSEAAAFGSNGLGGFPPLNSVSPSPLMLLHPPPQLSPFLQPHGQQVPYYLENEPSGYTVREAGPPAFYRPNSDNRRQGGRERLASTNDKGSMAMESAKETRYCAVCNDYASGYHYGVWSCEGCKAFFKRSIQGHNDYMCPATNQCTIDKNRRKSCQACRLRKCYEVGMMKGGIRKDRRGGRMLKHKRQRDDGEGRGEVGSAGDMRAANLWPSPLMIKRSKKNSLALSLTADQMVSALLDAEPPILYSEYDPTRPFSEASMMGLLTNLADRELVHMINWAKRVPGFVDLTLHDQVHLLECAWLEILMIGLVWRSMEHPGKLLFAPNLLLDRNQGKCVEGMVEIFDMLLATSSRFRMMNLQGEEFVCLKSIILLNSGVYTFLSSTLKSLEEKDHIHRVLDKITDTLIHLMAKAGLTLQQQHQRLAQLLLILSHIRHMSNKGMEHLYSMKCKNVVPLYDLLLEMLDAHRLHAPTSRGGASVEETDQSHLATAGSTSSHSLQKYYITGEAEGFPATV

Structure (SMILES) | Potency [1] | Potency [2] | Potency [3] | Potency [4] | Potency [5] | Potency [6] | Potency [7] | Potency [8] | Potency [9] | Potency (Aromatase (Homo sapiens)) | activity change, negative = cytotoxic [1] | activity, negative = inhibition [2] | activity, negative = inhibition [4] | activation [7]
C=CC(=O)NCOCCCC | inactive | inactive | inactive | inactive | inactive | inactive | inactive | inactive | inactive | inactive |  |  |  | 
COC(=O)CCCCC(=O)OC | inactive | inactive | inactive | inactive | inactive | inactive | inactive | inactive | inactive | inactive |  |  |  | 
O=C(Cl)c1ccc(C(=O)Cl)cc1 | inactive | inactive | inactive | inactive | inactive | inactive | inactive | inactive | inactive | inactive |  |  |  | 
Nc1cccc(C(F)(F)F)c1 | inactive | inactive | inactive | inactive | inactive | inactive | inactive | inactive | inactive | inactive |  |  |  | 
CCCCCCCC(=O)O | inactive | inactive | inactive | inactive | inactive | inactive | inactive | inactive | inactive | inactive |  |  |  | 
Cc1ccccc1Cl | inactive | inactive | inactive | inactive | inactive | inactive | inactive | inactive | inactive | inactive |  |  |  | 
O=C1C(N(CO)C(=O)NCO)N(CO)C(=O)N1CO (stereo unspecified) | inactive | inactive | inactive | inactive | inactive | inactive | inactive | inactive | inactive | inactive |  |  |  | 
Cc1ccncc1 | inactive | inactive | inactive | inactive | inactive | inactive | inactive | inactive | inactive | inactive |  |  |  | 
CCCCCCCCO | inactive | inactive | inactive | inactive | inactive | inactive | inactive | inactive | inactive | inactive |  |  |  | 
Cc1ccc(C(C)C)cc1 | inactive | inactive | inactive | inactive | inactive | inactive | inactive | inactive | inactive | inactive |  |  |  | 
OCC(O)CS (stereo unspecified) | inactive | inactive | inactive | inactive | inactive | inactive | 11.9 µM (active) and inactive | inactive | inactive | inactive |  |  |  | 
Nc1cccc(N)n1 | inactive | inactive | inactive | inactive | inactive | inactive | inactive | inactive | inactive | inactive |  |  |  | 
CC(=O)OC/C=C(\C)CCC=C(C)C | inactive | inactive | inactive | inactive | inactive | inactive | inactive | inactive | inactive | inactive |  |  |  | 
C1CCCNCC1 | inactive | inactive | inactive | inactive | inactive | inactive | inactive | inactive | inactive | inactive |  |  |  | 
CC1(C)C(=O)N(Cl)C(=O)N1Cl | inactive | inactive | inactive | inactive | inactive | inactive | 77 µM (active) and inactive | inactive | inactive | inactive |  |  |  | 
O=C1CCCCCCCCCCC1 | inactive | inactive | inactive | inactive | inactive | inactive | inactive | inactive | inactive | inactive |  |  |  | 
CC(=O)C(C)C | inactive | inactive | inactive | inactive | inactive | inactive | inactive | inactive | inactive | inactive |  |  |  | 
CCCCCCCCC(=O)O | inactive | inactive | inactive | inactive | inactive | inactive | inactive | inactive | inactive | inactive |  |  |  | 
CCCCCCCCCCCC(=O)N(C)CC(=O)O |  | 59.2 µM (active) | inactive |  | inactive | inactive |  | inactive | inactive | inactive | 15.6% [at 8.44 µM] (inactive) | 7.52% [at 8.44 µM] (inactive) | -5.64% [at 6.71 µM] (inactive) | -3.44% [at 8.47 µM] (inactive)
NC(=O)NC(N)=O | inactive | inactive | inactive | inactive | inactive | inactive | inactive | inactive | inactive | inactive |  |  |  | 
OC1CCCCC1 | inactive | inactive | inactive | inactive | inactive | inactive | inactive | inactive | inactive | inactive |  |  |  | 
OB(O)O | inactive | inactive | inactive | inactive | inactive | inactive | inactive | inactive | inactive | inactive |  |  |  | 

From PubChem BioAssay (Tox21)
